# Mcl1-Bid inh – disrupts binding of human Mcl-1 to Bid peptide | TR-FRET Mcl-1/Bid-Dy647 peptide binding, 1536-well | Q07820 | hit rate 0.97% among 220,000 | inhibition, % at 21.7 µM;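 active = compounds that cut the binding signal by more than half at the single screening dose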;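 also: His-tagged Mcl-1 with europium anti-His antibody binding Bid BH3 peptide; 0% = Mcl-1 plus peptide wells and 100% = peptide-only wells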
# Hck-Nef inh – blocks Nef-activated human Hck kinase. P08631. Recombinant Hck-YEEI plus Nef, Z-Lyte FRET kinase assay. inhibition, % at 20 µM. hit rate 0.68% among 220,000. AID 463187;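 active = Hck-Nef kinase inhibition above about 50%, limit read from the data; inactive = inhibition below that limit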;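 also: 0% = DMSO with Hck plus Nef and 100% = Hck alone without Nef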
# Mcl1 Noxa PPI – disrupts binding of human Mcl-1 to Noxa peptide. Q07820. TR-FRET Mcl-1/Noxa peptide binding, 2 h. inhibition, % at 21.7 µM. hit rate 1.5% among 220,000. AID 1022;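 active = compounds that cut the protein-peptide binding signal by more than 50% relative to plate controls in a single-dose test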;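 also: His-tagged Mcl-1 with rhodamine Noxa BH3 peptide and terbium anti-His antibody; 0% = Mcl-1 plus Noxa peptide wells and 100% = peptide-only wells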
# Mcl-1 Bim block – human Bim-Mcl-1 interaction inhibition. Bead-based flow cytometry, Bim peptide-Mcl-1 binding. hit rate 0.1% among 190,000. Q07820. inhibition, % at 10 µM; in the data active = inhibition above about 40%;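 also: 0% = no compound tracer wells and 100% = peptide blocker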
# eIF4E-4G inh – blocks eIF4E binding to eIF4G | P63073+Q04637 | TR-FRET eIF4E-eIF4GI(517-606) binding, 2 h | inhibition, % at 21.7 µM | hit rate 0.37% among 220,000 | AID 782;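 active = inhibition above about 30%, limit read from the data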;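 also: 0% = full FRET control wells and 100% = background wells lacking eIF4GI fragment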
# 14-3-3 Bad inh – disrupts binding of bovine 14-3-3 zeta to phospho-Bad peptide | P63103 | TR-FRET 14-3-3zeta/Dy647-pBad peptide displacement, 1 h | inhibition, % at 21.7 µM | hit rate 0.71% among 220,000 | AID 781;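 active = inhibition above about 70%, limit read from the data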;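 also: 0% = full 14-3-3 plus peptide FRET controls and 100% = background without 14-3-3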
# Hck Nef conf – Hck-Nef kinase inhibition, confirmation; shares compounds with Hck-Nef inh; Recombinant Hck-YEEI:Nef, Z-Lyte FRET kinase assay; calls only at 10 µM; hit rate 28% among 1,300; AID 463188;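 active = average inhibition of at least 50%, with Z-scores no higher than 3 in both the phospho-tyrosine peptide and fluorescence counterscreens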
# * marks the source's active call; other numbers are inactive results; i = inactive; · = no result given; + = active, no number; [ ] = remark or other dose. In the library only some 3.5% were active in any assay of this set; here they are far more common.
SMILES,Mcl1-Bid inh,Hck-Nef inh,Mcl1 Noxa PPI,Mcl-1 Bim block,eIF4E-4G inh,14-3-3 Bad inh,Hck Nef conf
CCOC(=O)c1c(C)oc2c1c(C(c1ccncc1)N1CCOCC1)c(O)c1ccccc12 (stereo not drawn),82.2*,116.9*,98.1*,-1.0,25.9,44.1,+
Cc1nnc(NC(=O)CCNC(=O)c2ccccc2Cl)s1,-4.1,17.6,15.5,-2.0,2.5,-5.8,·
Cc1ccc(C=Nc2cc([N+](=O)[O-])ccc2C)s1,-3.0,2.3,5.5,0.0,0.4,-11.5,·
Cc1ccc(C)c(-c2csc(NC(=O)c3cnccn3)n2)c1,-13.4,3.0,11.3,-3.0,2.6,1.0,·
CC(C)(C)OC(=O)N1CCC(CNC(=O)Nc2ccccc2)CC1,-45.0,7.5,-13.6,·,0.1,-3.5,·
NC(=O)c1cnccn1,-11.1,-6.6,-34.9,-2.0,0.2,2.7,·
COC(=O)c1ccc(NC(=O)CCN2C(=O)CSC2=O)cc1,-12.2,7.4,3.7,0.0,1.1,2.5,·
O=C(OCC#CCSc1nc2ccccc2s1)c1ccco1,-22.0,8.8,66.5*,0.0,4.4,3.3,·
O=CNn1cnc2c(oc3nc(-c4ccccc4)cc(-c4ccco4)c32)c1=O,-28.6,54.7*,39.9,4.0,5.5,-0.1,i
O=S(=O)(Nc1cccnc1)c1cccc(Cl)c1,-28.0,0.4,-6.3,-7.0,4.9,9.3,·
O=[N+]([O-])c1ccc2nc(SCc3cn4cc(Cl)ccc4n3)[nH]c2c1,30.8,1.1,50.8*,-2.0,4.4,12.4,·
COc1cc2c(cc1OC)CN(c1nc(-c3cccnc3)nc3ccccc13)CC2,-10.7,67.9*,11.3,1.0,1.8,3.1,+
CC1CCN(S(=O)(=O)N2CCC(C(=O)NCc3cccnc3)CC2)CC1,-16.6,18.9,8.4,·,-6.6,11.2,·
CN(C(=O)Nc1ccc(Cl)cc1Cl)C1CCCC1,-50.4,4.3,-4.5,0.0,-2.5,-3.4,·
CC1=NNC(=O)/C1=C\c1cn(-c2ccccc2)nc1-c1ccc(Cl)cc1,-14.9,59.9*,-51.2,-5.0,2.6,-14.9,+
CCOC(=O)c1c(C)[nH]c(C(=O)OCC(=O)N2CCc3ccccc32)c1C,30.8,92.5*,-3.8,3.0,-86.8,43.8,i
CC1(C)CC(=O)CC(=NCC(=O)O)C1,-6.6,0.3,65.6*,0.0,4.0,7.7,·
COC(=O)CC(c1ccc(C(C)C)cc1)n1cccc1 (stereo not drawn),-40.0,26.8,1.2,0.0,1.9,-13.4,·
O=C(Nc1ccccc1)NC1CCS(=O)(=O)C1 (stereo not drawn),97.7*,13.4,5.0,1.0,4.7,-8.3,·
CCOC(=O)C1=C(C)C(c2ccccc2O)NC(=O)N1 (stereo not drawn),-6.0,56.6*,-5.9,-5.0,0.5,5.9,i
O=C(c1nc2ccccn2c1CN1CCCC(c2nc3ccccc3o2)C1)N1CCCC1 (stereo not drawn),-28.9,14.1,13.6,-1.0,4.2,7.7,·
ClC1(Cl)CC1Cn1cnc2ccccc21 (stereo not drawn),-34.9,-0.6,10.8,3.0,-0.2,-11.8,·
CC(C)C[C@H](CO)Nc1nc(Nc2cccc(Cl)c2)c2ncn(C(C)C)c2n1,-25.3,105.8*,-12.7,·,-1.3,-5.7,+
Oc1ccc(Nc2ccnc3cc(Cl)ccc23)cc1,-9.6,64.5*,19.9,·,-0.3,-10.4,+
CCCCCCCCCCCCCCCC[n+]1cccc(C(=O)N(CC)CC)c1,23.6,7.8,3.4,-4.0,76.5*[fluorescence artefact?],98.0*[fluorescence artefact?],·
SMILES,Mcl1-Bid inh,Hck-Nef inh,Mcl1 Noxa PPI,Mcl-1 Bim block,eIF4E-4G inh,14-3-3 Bad inh,Hck Nef conf
O=c1c(Cc2ccccc2)c(O)c2cccc3c4c(n1c23)CCCC4,-32.3,13.9,4.5,·,1.9,5.8,·
COc1ccc(NC(=O)CSc2c(C)nn(-c3nnc(C)c(=O)[nH]3)c2C)cc1,4.3,108.1*,13.8,-1.0,-4.5,5.9,i
CC(C)CCC(CCN1CCOCC1)c1ccc2c(c1)OCO2 (stereo not drawn),6.7,0.2,26.6,-6.0,-0.8,27.3,·
Nc1c(C(=O)N/N=C/c2cccnc2)oc2nc(-c3ccccc3)cc(-c3ccco3)c12,13.0,-25.4,39.8,·,5.4,-4.8,·
COc1ccc(/C=C/c2nnc(NC(=O)c3ccco3)s2)cc1,-8.4,53.0*,-11.7,·,2.0,-11.7,i
CC(C)(C)C1CCC(OCC(O)CN2CCCC2)CC1 (stereo not drawn),-35.2,16.2,11.0,-2.0,3.0,-5.3,·
O=C(O)C1CSC(c2coc3ccccc3c2=O)N1 (stereo not drawn),-43.3,91.4*,21.9,-4.0,18.1,4.6,+
Cc1nc(Cl)c2c(n1)NC(=O)CO2,-2.3,9.1,-0.5,·,2.5,0.9,·
O=C1/C(=C/C=C/c2ccco2)SC(=S)N1c1ccc(O)cc1,37.6,97.7*,102.1*,·,36.6*,62.8,+
COc1cc(C(=O)Nc2cccc(-c3nc4cc(C)ccc4o3)c2)cc(OC)c1OC,7.5,-1.9,-79.4,-3.0,9.5,46.2,·
O=c1[nH]c2ccccc2n1CCC1CCCCC1,2.6,0.9,17.6,-1.0,0.5,14.7,·
COC(=O)c1cc(OC)c(OC)cc1NCC(=O)Nc1ccc(C)cc1,80.5*,4.1,16.1,-4.0,17.8,-5.8,·
Nc1ccccc1CNc1nc(NCCO)nc2c1ncn2CCN1CCOCC1,-73.5,23.3,-13.9,·,-2.6,35.4,·
O=C1N=c2ccccc2=C1c1sc(=S)n(-c2ccc(O)cc2)c1O,21.0,10.9,70.0*,·,-0.7,20.7,·
CCCCCCCCCCCCCCCCn1cc[n+](CC(C)=O)c1,59.0*,62.8*,42.5,-1.0,68.4*,98.4*,i
CCOC(=O)c1snc(-c2ccc(F)cc2)c1N,-17.7,-1.7,-9.1,66.0*,2.6,0.3,·
S=C(NCC(c1ccco1)N1CCCC1)Nc1ccccc1 (stereo not drawn),-29.3,20.2,4.4,-1.0,-4.9,-14.6,·
CC(=O)Nc1ncnc2c1c(-c1ccc(Cl)cc1)nn2C(C)(C)C,-4.0,+,20.0,1.0,-0.9,7.9,+
